# Source: PubChem
# The list is not random: actives were taken first. Their share in the collection is about 2.3%.
# CHT PAM: human CHT allosteric activation | Q9GZV3 | CHT-expressing cells, membrane potential dye, choline EC20; stronger effect = higher value; LV-AA mutant CHT in HEK293 cells | B-score at 10 µM | 0.49% of 310,000 active;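 active means initial fluorescence not abnormally high and integrated response B-score, plate-corrected, over 3 SD above library mean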
# Target sequence (Q9GZV3 whole entry, looked up): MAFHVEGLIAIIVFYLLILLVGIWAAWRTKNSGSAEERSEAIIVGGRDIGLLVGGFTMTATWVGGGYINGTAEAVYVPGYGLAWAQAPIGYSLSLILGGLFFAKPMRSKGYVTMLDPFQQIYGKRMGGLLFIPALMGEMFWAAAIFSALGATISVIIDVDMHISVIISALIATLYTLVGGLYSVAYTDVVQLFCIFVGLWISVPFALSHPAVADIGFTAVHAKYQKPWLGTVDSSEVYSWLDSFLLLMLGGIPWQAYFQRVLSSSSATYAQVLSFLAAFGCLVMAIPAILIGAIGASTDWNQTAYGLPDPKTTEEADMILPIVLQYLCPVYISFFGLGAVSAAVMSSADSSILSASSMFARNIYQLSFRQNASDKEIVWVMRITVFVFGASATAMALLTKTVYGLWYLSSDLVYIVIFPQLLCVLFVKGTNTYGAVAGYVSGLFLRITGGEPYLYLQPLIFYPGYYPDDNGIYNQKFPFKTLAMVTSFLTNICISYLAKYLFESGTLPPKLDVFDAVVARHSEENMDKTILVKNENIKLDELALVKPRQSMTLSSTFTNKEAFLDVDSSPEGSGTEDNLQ
# TMEM16A act: mouse TMEM16A channel activation, primary screen. 0.3% of 340,000 active. B-score at 10 µM. HEK293 TMEM16A/YFP-H148Q/I152L, iodide quench fluorescence; stronger effect = lower value. Q8BHY3;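 active means fluorescence-ratio B-score plate-corrected deviation score at least 3 library SD below zero, with starting fluorescence score within 5 deviations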;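 further: channel opened by trigger with iodide after compound preincubation; score built on the fluorescence ratio of max minus min over baseline; more negative score means more quench and so TMEM16A activation or potentiation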
# CHT inh: inhibitors of human choline transporter CHT | Q9GZV3 | CHT-expressing cells, membrane potential dye, choline response; stronger effect = lower value | B-score at 10 µM | 0.86% of 310,000 active | AID 488975;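 active means B-score over 3 SD under the library average, and starting fluorescence ratio not unusually high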;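 further: choline stimulus applied at its EC90 after an EC20 pre-addition; B-score computed on integrated fluorescence ratio after choline addition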
# TMEM16A inh: blocks the mouse calcium-activated chloride channel TMEM16A; 1.2% of 310,000 active; Q8BHY3; normalized B-score (activity score, 25-100; higher = stronger inhibition) at 10 µM; HEK293 TMEM16A/YFP iodide influx fluorescence, ionomycin;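 active means ratio plate-corrected score three or more library SD toward inhibition, starting fluorescence score within five deviations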;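 further: score derived from kinetic fluorescence span divided by baseline fluorescence per well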
# CHT act confirm: human CHT activation, confirmatory screen | activation, % at 10 µM | 91% of 2,500 active | CHT-expressing cells, membrane potential dye fluorescence (FDSS); % of choline EC20–EC90 response window; HEK293 expressing CHT LV-AA mutant; choline added at its EC20 | shares compounds with CHT PAM;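 active means primary screen active, with duplicate mean activation above negative control mean plus 3 SD, cut at about 11% in these data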
# HEK293 MP dye: activity in parental HEK293 cells lacking CHT; membrane potential dye fluorescence (FDSS); measured after EC20 choline addition; 62% of 2,500 active; ratio readout change at 10 µM, hits read low; shares compounds with CHT PAM;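 active means duplicate-averaged ratio beyond 3 SD from buffer wells, up or down, though filed actives are nearly all decreases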
# TMEM16A reconf: TMEM16A (mouse) chloride channel inhibition, re-confirmation; inhibition, % at 10 µM; HEK293 TMEM16A/YFP-H148Q, iodide quench fluorescence; ionomycin added to raise cell calcium; shares compounds with TMEM16A inh; 39% of 2,300 active;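 active means mean duplicate percent inhibition, scaled so buffer wells are 0 and the reference blocker 100, over three buffer SD above buffer mean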
# TMEM16A Ca cntr: calcium mobilization counter-screen hit for TMEM16A inhibitor series. shares compounds with TMEM16A inh. TMEM16A/YFP HEK293, Fluo4 calcium mobilization. calcium response (% of ionomycin), % at 10 µM. 2% of 2,300 active. AID 652231;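 active means duplicate-averaged calcium signal over 20% of the ionomycin maximum, relative to buffer baseline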;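 further: each well's signal is peak minus trough fluorescence divided by its pre-addition baseline; 0% = buffer wells and 100% = ionomycin wells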
# YFP-HEK293 quench: parental YFP-HEK293 iodide quench counter-screen activity. shares compounds with TMEM16A inh. ionomycin. YFP ratio F(max-min)/F0 at 10 µM. 2,300 tested, under 10 active. AID 652233;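 active means yellow fluorescent protein signal ratio exceeding the buffer control mean by over 5 SD of those controls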;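 further: ratio is mean of duplicate wells from kinetic YFP trace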
# ClC-1 rat inh: rat ClC-1 inhibition, TMEM16A specificity screen; shares compounds with TMEM16A inh; CHO ClC-1-YFP, iodide influx fluorescence quench; iodide control reads 0, buffer control 100; ratio percent, % at 10 µM; 2,300 tested, under 10 active; AID 652236;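 active means duplicate-mean ratio percent above the mean of iodide-only control wells, which defines zero, plus 5 of their SD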;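 further: higher percent means stronger block of ClC-1 iodide influx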
# Numbers without * were called inactive; i = inactive; · = no result shown.
SMILES,CHT PAM,TMEM16A act,CHT inh,TMEM16A inh,TMEM16A reconf,TMEM16A Ca cntr,YFP-HEK293 quench,ClC-1 rat inh,others
CC(OC(=O)C1CC1)C(=O)Nc1cccc(S(=O)(=O)N2CCOCC2)c1 (stereo not given),·,i,·,·,·,·,·,·,
Cc1c(NC(=O)C(C)Sc2ccccc2)c(=O)n(-c2ccccc2)n1C (stereo not given),i,i,i,i,i,i,-0.82,-8.0,
Cc1ccsc1/C=N/Nc1ncc(Cl)cc1Cl,i,i,i,100*,40.5%*,i,-0.937,-7.5,
CN(C)c1ccc(CNC(=O)c2ccc(CNc3c(N4CCCCC4)c(=O)c3=O)cc2)cc1,i,i,i,i,·,·,·,·,
CCOC(=O)c1c(CSc2ccccc2)n(C)c2cc(Br)c(O)c(CN(C)C)c12,i,i,i,i,·,·,·,·,
CC1(C)CC2CC(C)(CN2S(=O)(=O)c2ccc(N)cc2)C1 (stereo not given),i,i,i,25*,i,i,-0.92,-0.5,
O=C(c1cccc(S(=O)(=O)Nc2ccccc2Cl)c1)N1CCCCCC1,i,i,i,i,·,·,·,·,
NS(=O)(=O)c1cc2c(cc1Cl)NC(Cc1ccccc1)NS2(=O)=O (stereo not given),i,i,i,i,i,i,-0.915,-10.5,
Cc1ccc(NS(=O)(=O)c2cccc(C(=O)Nc3cc(C)on3)c2)cc1,i,-5.28*,i,25*,i,i,-1.07,-12.5,
O=C(O)[C@H](Cc1ccccc1)N1C(=O)c2c(Cl)c(Cl)c(Cl)c(Cl)c2C1=O,i,i,i,i,·,·,·,·,
CCOc1ccc(OCCC(=O)OCC(=O)NC2CCCCC2)cc1,i,i,i,i,·,·,·,·,
COc1ccc(NS(=O)(=O)c2ccc(S(=O)(=O)N3CCCC3)cc2)cc1Cl,i,i,i,i,·,·,·,·,
CCN(Cc1ccncc1)Cc1cn(C)nc1-c1ccc(Oc2ccccc2)cc1,i,i,i,100*,i,i,-1.19,-5.5,CHT act confirm=19.2*;HEK293 MP dye=i
CCC(=O)N1c2ccc(S(=O)(=O)N3CCN(c4ccc([N+](=O)[O-])cc4)CC3)cc2CC1C (stereo not given),i,i,i,25*,i,i,-1.23,-17.5,
CC(C)C(=O)Nc1ccc(N2CCOCC2)c(S(=O)(=O)Nc2ccccc2Cl)c1,·,i,·,·,·,·,·,·,
Cc1sc2c(=O)n3c(nc2c1C(=O)NCCCN1CCOCC1)CCCCC3,6.9*,i,i,100*,i,i,-0.948,-10.0,CHT act confirm=50.7*;HEK293 MP dye=-40.1*
O=C(NC1(C(F)(F)F)Oc2ccccc2O1)N1CCCC1,6.62*,i,i,100*,i,i,-1,3.5,CHT act confirm=0.5;HEK293 MP dye=i
Cc1ccc(CSc2nc3c(c(N(C)C)n2)CCCC3)cc1,i,i,i,i,·,·,·,·,
COCCN(C(=O)CCC(=O)Nc1nccs1)C(C(=O)NC(C)(C)C)c1ccc(F)cc1 (stereo not given),i,i,i,100*,i,i,-1.1,0.5,
Cc1cccc(N(C)S(=O)(=O)c2ccc(-c3cc(C)no3)s2)c1,i,i,i,25*,i,i,-0.883,-7.5,CHT act confirm=39.4*;HEK293 MP dye=i
FC(F)C(F)(F)c1cc(-c2ccc(Cl)cc2)n[nH]1,i,i,i,100*,97.0%*,i,-0.938,-27.5,
Cc1cc(C)nc(/N=C(\N)Nc2ccc(SC(F)F)cc2)n1,i,i,i,100*,i,32.0%*,-0.978,-6.0,CHT act confirm=46.2*;HEK293 MP dye=-49*
COc1ccc(C(=O)N/N=C/c2ccccc2OC(=O)c2ccccc2)cc1,i,i,i,i,·,·,·,·,
O=C(Nc1ccc(Nc2ccncc2)cc1)c1ccc(Nc2ccnc3ccc([N+](=O)[O-])cc23)cc1[N+](=O)[O-],i,i,i,25*,i,i,-0.99,-4.0,
CCOC(=O)c1c(C)n(CC(COC(C)=O)OC(C)=O)c2ccc(OC(C)=O)cc12 (stereo not given),i,i,i,25*,i,i,-1.18,-15.5,
SMILES,CHT PAM,TMEM16A act,CHT inh,TMEM16A inh,TMEM16A reconf,TMEM16A Ca cntr,YFP-HEK293 quench,ClC-1 rat inh,others
CCOC(=O)c1ccc(NC(=S)N2CCSC2c2ccc(Br)cc2)cc1 (stereo not given),i,-6.5*,i,25*,81.5%*,i,-1.07,-2.0,
COc1ccc(OC)c(NC(=O)COC(=O)CCNc2ccccc2OC)c1,·,i,·,·,·,·,·,·,
Cc1nc(N)sc1-c1csc(Nc2ccc(Cl)cn2)n1,i,i,i,25*,26.5%*,i,-0.952,-1.5,
Nc1ccc(CCS(N)(=O)=O)cc1,i,i,i,25*,i,i,-0.891,-2.0,
CCN(C(=O)COC(=O)C(c1ccccc1)c1ccccc1)c1c(N)n(Cc2ccccc2)c(=O)[nH]c1=O,·,i,·,·,·,·,·,·,
CNc1nc(OCCNC(=O)Nc2ccccc2)nc(N2CCOCC2)n1,i,i,i,i,·,·,·,·,
C=CCN(c1nc(C)c(Br)c(OC)n1)S(=O)(=O)c1ccc(C)cc1,i,i,i,i,·,·,·,·,
O=C(Nc1cccc(OC(=O)c2ccc(Br)o2)c1)c1ccccc1,i,i,i,i,·,·,·,·,
CCc1c(C)nc2ncnn2c1NCCc1ccc(OC)cc1,i,i,i,25*,i,i,-0.822,-19.5,
O=C(NCCc1ccccc1)c1cc([N+](=O)[O-])ccc1N1CCOCC1,·,i,·,·,·,·,·,·,
CCOC(=O)C(=O)N(CC)C1CCS(=O)(=O)C1 (stereo not given),i,i,i,100*,i,i,-1.01,-17.0,
Cc1nnc(SCC(=O)Nc2cc(C(F)(F)F)ccc2N2CCOCC2)o1,i,i,i,i,·,·,·,·,
COc1ccc(N(CC(=O)N/N=C/c2ccccc2F)S(=O)(=O)c2ccccc2)cc1,i,i,i,i,·,·,·,·,
CCN(CC)C(=O)c1sc2nc(-c3cccs3)cc(-c3cccs3)c2c1N,i,i,i,i,i,i,-0.605,24.0,
COC(=O)c1cc(COc2ccc3oc(C)c(C(=O)OC)c3c2)c(C)o1,i,i,i,100*,i,i,-1.22,-11.0,
CCc1ccc(CNC(=O)c2cc3c(C)nc4ccccc4c3o2)cc1,i,i,i,i,·,·,·,·,
